Results taken from PubChem BioAssay.
Calls of active or inactive are those of the source.

What was measured:
[1] = compound effects on lung adenocarcinoma cell viability – A549, calcein-AM fluorescence, 48 h, basal, profiling panel (AID 1162); conditions: higher = more signal
[2] = compound effects on differentiated 3T3-L1 adipocyte viability – cell-based, 3T3-L1 adipocytes, calcein-AM fluorescence, 48 h, basal, profiling panel (AID 1163); conditions: 3T3-L1 adipocytes viability, higher = more signal
[3] = compound effects on hepatocellular carcinoma cell viability – HepG2, calcein-AM fluorescence, 48 h, basal, profiling panel (AID 1164); conditions: higher = more signal
[4] = compound effects on multiple myeloma cell viability – MM1S, calcein-AM fluorescence, 48 h, basal, profiling panel (AID 1165); conditions: higher = more signal
[5] = calcein-AM signal in unstimulated myeloma cells – cell-based, calcein-AM fluorescence, 48 h, PK04 Diversity Set, profiling panel (AID 1166); conditions: RPMI8226 myeloma viability, higher = more signal;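 note: cells grown under basal conditions without added stimulus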
[6] = JC-1 mitochondrial signal, unstimulated HepG2 cells – cell-based, JC-1 fluorescence, 24 h, 100 nL compound, profiling panel (AID 1167); conditions: HepG2 mitochondrial potential, higher = more signal
[7] = JC-1 mitochondrial signal, unstimulated adipocytes – cell-based, JC-1 fluorescence, 3T3-L1 adipocytes, 24 h, 100 nL compound, profiling panel (AID 1168); conditions: JC-1 mitochondrial fluorescence, higher = more signal, called active from +8 up or from −8 down
[8] = JC-1 mitochondrial signal, unstimulated myeloma cells – cell-based, JC-1 fluorescence, RPMI8226, 24 h, 100 nL compound, profiling panel (AID 1169); conditions: JC-1 mitochondrial potential fluorescence, higher = more signal
[9] = JC-1 mitochondrial signal, unstimulated MM1S myeloma – cell-based, JC-1 fluorescence, 24 h, 100 nL compound, profiling panel (AID 1170); conditions: MM1S mitochondrial potential, higher = more signal
[10] = resazurin metabolic signal in A549 cells – cell-based, resazurin fluorescence, 24 h, PK04 Diversity Set, profiling panel (AID 1171); conditions: A549 viability, higher = more signal, called active from +8 up or from −8 down
Note: test concentration not given here.

Compound | z-score [1] | z-score [2] | z-score [3] | z-score [4] | z-score [5] | z-score [6] | z-score [7] | z-score [8] | z-score [9] | z-score [10]
COC(=O)C=C(CC(O)c1cccc(Cl)c1)OC (stereo not given) | 0.409 | 0.0036 | 1.01 | 0.892 | -0.221 | 0.456 | 0.705 (inactive) | -0.738 | -1.36 | -0.34 (inactive)
CC(C)OC(=O)C=C1C[C@@H](c2ccccc2C(F)(F)F)O[C@@H](c2ccccc2C(F)(F)F)O1 | -0.677 | -0.984 | 0.761 | 0.737 | 0.217 | 0.752 | 0.341 (inactive) | 0.589 | -0.541 | 1.08 (inactive)
COc1cc2c(cc1OC)CN(C(=O)[C@H]1[C@@H]3C(=O)O[C@@H](c4ccccc4)[C@@H](c4ccccc4)N3[C@@H](c3ccc(O)cc3)[C@]13C(=O)Nc1ccc(C#CCNC(N)=O)cc13)CC2 | -0.697 | 0.448 | 0.148 | 0.703 | 0.168 | -1.31 | 0.635 (inactive) | 0.22 | -0.222 | -0.0437 (inactive)
C[C@]1(C(=O)NC2CC2)c2ccccc2C(=O)N(Cc2cc(C(F)(F)F)cc(C(F)(F)F)c2)[C@H]1c1ccc(CO)cc1 | 1.34 | 0.254 | 1.44 | 0.274 | 0.56 | 2.04 | -0.0278 (inactive) | -0.105 | -0.262 | 0.89 (inactive)
C[N+](C)(C)CCCCNC(=O)[C@H]1C[C@H]2C(=O)N[C@@H](Cc3ccccc3)C(=O)N2[C@H]1c1ccc(O)cc1 | -0.111 | -0.649 | 0.0005 | 0.27 | -0.546 | 0.169 | -0.333 (inactive) | -0.831 | -1.13 | -0.486 (inactive)
C=CCC(OC(C)=O)[C@@H]1[C@@H](N(Cc2ccc(-c3cccc(C(F)(F)F)c3)o2)C(=O)c2ccc(-c3ccccc3)cc2)c2cc(OCCCO)ccc2N1C(=O)c1ccc(-c2ccccc2)cc1 (stereo not given in full) | 0.0361 | 0.114 | 0.104 | 0.365 | -0.297 | 1.25 | -0.581 (inactive) | 0.287 | 0.872 | -0.176 (inactive)
CCOC(=O)C=Cc1cc([N+](=O)[O-])ccc1O | -0.563 | 1.39 | -1.27 | 0.112 | -2.29 | -1.91 | 0.428 (inactive) | -0.403 | -0.889 | 0.384 (inactive)
CCCCN1CC=CC23O[C@@H]4/C=C\CCC(C)OC(=O)C4[C@H]2C(=O)N(CCCCCO)[C@@H]3C1=O (stereo not given in full) | -0.143 | 0.0763 | 0.478 | 1.52 | 0.096 | 0.241 | 0.9 (inactive) | 0.32 | -0.133 | 0.455 (inactive)
NCCCCCNC(=O)[C@@H]1C[C@@H]2C(=O)NCC(=O)N2[C@@H]1c1ccc(O)cc1 | 0.685 | -0.366 | 0.678 | 0.545 | 0.895 | 1.32 | 0.114 (inactive) | -0.0558 | -0.408 | 0.508 (inactive)
CC(C)C[C@H]1NC(=O)[C@@]23C(=O)N[C@@H](Cc4ccccc4)C2[C@H](C)[C@@]2(C)O[C@H]2C3/C=C/C/C=C\CNC(=O)[C@H](Cc2ccccc2)NC1=O (stereo not given in full) | -0.278 | 0.733 | -1.03 | -0.207 | -0.567 | 0.804 | -0.172 (inactive) | -1.09 | 0.687 | 0.217 (inactive)
O=C1C2C=CC(C(O)C3CCCCC3)N(Nc3ccc([N+](=O)[O-])cc3)C2C(=O)N1c1ccccc1 (stereo not given) | -0.0334 | 0.652 | -0.0914 | -0.157 | -1.24 | -0.876 | -2.66 (inactive) | -0.143 | 0.507 | -1.06 (inactive)
COc1ccc([Si](C)(C)[C@@H]2[C@@H](CCO)O[C@]3(C(=O)N(Cc4ccc(N5C(=O)COc6ccccc65)cc4)c4ccccc43)[C@H]2C)cc1 | -1.54 | -0.0973 | -3.87 | -2.41 | -3.72 | -0.917 | -0.189 (inactive) | -0.923 | -1.53 | -2.38 (inactive)
O=C(NCc1ccccc1)[C@@]1(Cc2ccccc2)N=C(c2ccc(OCCCO)cc2)O[C@H]1c1ccccc1 | -2.86 | 0.967 | -2.26 | -1.42 | -3.32 | 1.19 | -0.357 (inactive) | -1.02 | -1.55 | -0.331 (inactive)
CN(C)C(=O)[C@@]1(Cc2ccccc2)N=C(c2ccc(OCCCO)cc2)O[C@H]1c1ccccc1N=[N+]=[N-] | -1.45 | 1.22 | -1.84 | -2.53 | -3.91 | 1.48 | 1.17 (inactive) | -0.981 | -2.53 | -1.63 (inactive)
CN1C(=O)C2C=CC(C(O)C3CC=CCC3)N(NC(=O)OC(C)(C)C)C2C1=O (stereo not given) | 0.414 | -0.61 | -0.622 | -0.0764 | -0.291 | -1.58 | -0.493 (inactive) | 0.295 | -0.121 | -0.111 (inactive)
C=C(COC)/C(=C/C[C@H](OC(=O)c1ccncc1)c1ccc(OCCO)cc1)c1cnc2ccccc2c1 | 1.54 | 0.317 | -0.303 | -1.98 | 0.0703 | -0.232 | -0.472 (inactive) | 0.147 | -0.799 | 0.67 (inactive)
COc1ccc([Si](C)(C)[C@H]2[C@H](CC(=O)N3CCC[C@H]3CO)O[C@@]3(C(=O)N(Cc4cccc(N5C(=O)c6cccc7cccc5c67)c4)c4ccccc43)[C@@H]2C)cc1 | -0.577 | 0.453 | -0.507 | -1.99 | -3.99 | 1.12 | -0.69 (inactive) | -1.12 | -0.388 | -0.892 (inactive)
CC(C)(C)OC(=O)CC[C@@]1(C(=O)NCC(O)CO)N=C(c2ccc(OCCCO)cc2)O[C@@H]1c1ccccc1N=[N+]=[N-] (stereo not given in full) | 1.79 | -0.309 | 1.34 | -0.312 | 0.0549 | 1.73 | 2.9 (inactive) | 0.11 | -0.884 | 0.642 (inactive)
CC1(C)[C@@H]2CC(C(O)C3C=CC4C(=O)N(c5ccccc5)C(=O)C4N3Nc3ccccc3)=C[C@H]1C2 (stereo not given in full) | -1.66 | -1.16 | -1.16 | -0.528 | -0.209 | -1.79 | -1.46 (inactive) | 0.263 | -0.527 | -0.158 (inactive)
CCOC(=O)C1=CCC(c2ccc(C)cc2)N(S(=O)(=O)c2ccc(C)cc2)C1 (stereo not given) | -1.25 | -0.825 | -0.743 | -0.537 | -1.37 | 5.35 | -1.08 (inactive) | 0.0194 | -1.82 | 0.697 (inactive)
CCCC[C@H]1OB(O)C[C@H]2C1=C(COc1ccccc1)C[C@H]1C(=O)N(C)C(=O)[C@H]12 | 0.498 | 0.0271 | 0.258 | -1.46 | -0.185 | -1.29 | 0.468 (inactive) | 0.304 | 0.35 | -0.166 (inactive)
COc1ccc(CCNC(=O)[C@@H]2c3ccccc3C(=O)N(C3Cc4ccccc4C3)[C@H]2c2ccc(CO)cc2)cc1 | 0.595 | 0.0644 | 0.0079 | -0.532 | -0.0245 | 1.6 | 0.00592 (inactive) | -0.78 | -0.0799 | 1.39 (inactive)
COCCOC(=O)N1C(=O)[C@@]2(c3cc(C#CC4=CCCCC4)ccc31)[C@H](c1ccc(O)cc1)N1[C@H](c3ccccc3)[C@H](c3ccccc3)OC(=O)[C@H]1[C@@H]2C(N)=O | 0.505 | 0.633 | -0.364 | -2.77 | -4.14 | -2.55 | 0.29 (inactive) | -0.902 | -1.19 | -0.954 (inactive)
C=CCC(OC(C)=O)[C@@H]1[C@@H](N(Cc2ccc(-c3ccccc3)cc2)C(=O)Cc2ccc(F)cc2)c2cc(OCCCO)ccc2N1C(=O)c1ccc(-c2ccccc2)cc1 (stereo not given in full) | -0.861 | 0.779 | 1.87 | 0.784 | 1.16 | 3.77 | 1.54 (inactive) | -0.714 | -0.725 | 1.67 (inactive)
C=CCNC(=O)[C@H]1[C@@H]2C(=O)O[C@@H](c3ccccc3)[C@@H](c3ccccc3)N2[C@@H](c2ccc(OCCO)cc2)[C@]12C(=O)N(C(=O)OCCOC)c1ccccc12 | 0.111 | 1.47 | -0.109 | -0.472 | -2.66 | 1.34 | 0.131 (inactive) | -0.562 | 0.465 | -0.918 (inactive)
CC1CC/C=C\[C@H]2OC34C=CCN(Cn5nnc6ccccc65)C(=O)[C@H]3N(C(CO)C(C)C)C(=O)[C@@H]4C2C(=O)O1 (stereo not given in full) | 0.101 | 0.0716 | 0.0778 | 0.654 | -0.872 | -0.388 | -0.573 (inactive) | -0.637 | -0.454 | 0.238 (inactive)
CC1CC/C=C\[C@H]2OC34C=CCN(C(C)(C)C)C(=O)[C@H]3N(CCCCCCO)C(=O)[C@@H]4C2C(=O)O1 (stereo not given in full) | 0.406 | 0.305 | 1.08 | 0.742 | 0.298 | 0.436 | 1.11 (inactive) | 0.563 | -0.166 | -0.43 (inactive)
CC(C)C[C@@H]1NC(=O)[C@@H]2C[C@H](C(=O)NCCCCCN)[C@H](c3cccc(OCCO)c3)N2C1=O | 0.938 | 0.624 | 1.89 | 0.767 | 1.26 | 1.75 | 0.00134 (inactive) | -0.71 | -0.495 | -0.217 (inactive)
COc1ccc(C(O)C2C=CC3C(=O)NC(=O)C3N2Nc2ccccn2)c2ccccc12 (stereo not given) | 0.606 | -1.17 | 0.384 | -0.178 | 0.384 | -1.11 | 0.296 (inactive) | -0.905 | -0.143 | -0.703 (inactive)
CCOc1cc(C(O)C2C=CC3C(=O)N(c4ccccc4)C(=O)C3N2Nc2ccccc2)ccc1O (stereo not given) | -0.0398 | -1.24 | 0.992 | -3.04 | 0.461 | -1.32 | -2.33 (inactive) | 0.279 | -0.817 | 0.314 (inactive)
